This experiment can be described thus: chemical genetic growth profiling, strain panel (AID 1159580).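 Note: tested at 20 µM; growth read once vehicle control cultures reached saturation at 30 °C; 1 = growth at the plate median or of vehicle wells; lower values mean less growth of the strain.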 The note with it: growth OD.
The mark [1] stands for this setting: S. cerevisiae deletion strains, locus YAL013W, strain DEP1, active compounds read low.
Setting [2] is: S. cerevisiae deletion strains, locus YGR078C, strain PAC10, active compounds read low.
Where [3] appears, read: S. cerevisiae deletion strains, locus YMR263W, strain SAP30, active compounds read low.
[4] abbreviates: S. cerevisiae deletion strains, locus YMR307W, strain GAS1, active compounds read low.
Where [5] appears, read: S. cerevisiae deletion strains, locus YNL153C, strain GIM3, active compounds read low.
The mark [6] stands for this setting: S. cerevisiae deletion strains, locus YBR229C, strain ROT2, active compounds read low.
[7] abbreviates: S. cerevisiae deletion strains, locus YDL101C, strain DUN1, active compounds read low.
Where [8] appears, read: S. cerevisiae deletion strains, locus YDL134C, strain PPH21, active compounds read low.
The mark [9] stands for this setting: S. cerevisiae deletion strains, locus YDR150W, strain NUM1, active compounds read low.
Where [10] appears, read: S. cerevisiae deletion strains, locus YEL061C, strain CIN8, active compounds read low.
[11] abbreviates: S. cerevisiae deletion strains, locus YHR030C, strain SLT2, active compounds read low.
[12] abbreviates: S. cerevisiae deletion strains, locus YHR087W, strain rtc3, active compounds read low.
Setting [13] is: S. cerevisiae deletion strains, locus YJR043C, strain POL32, active compounds read low.
[14] abbreviates: S. cerevisiae deletion strains, locus YJR075W, strain HOC1, active compounds read low.
[15] abbreviates: S. cerevisiae deletion strains, locus YKL190W, strain CNB1, active compounds read low.
The mark [16] stands for this setting: S. cerevisiae deletion strains, locus YLR039C, strain RIC1, active compounds read low.
Setting [17] is: S. cerevisiae deletion strains, locus YLR058C, strain SHM2 (second series), active compounds read low.
Where [18] appears, read: S. cerevisiae deletion strains, locus YLR085C, strain ARP6, active compounds read low.
The mark [19] stands for this setting: S. cerevisiae deletion strains, locus YLR262C, strain YPT6, active compounds read low.
[20] abbreviates: S. cerevisiae deletion strains, locus YML094W, strain GIM5, active compounds read low.
Where [21] appears, read: S. cerevisiae deletion strains, locus YMR219W, strain ESC1, active compounds read low.
The mark [22] stands for this setting: S. cerevisiae deletion strains, locus YNL298W, strain CLA4 (second series), active compounds read low.
Setting [23] is: S. cerevisiae deletion strains, locus YNL322C, strain KRE1, active compounds read low.
The mark [24] stands for this setting: S. cerevisiae deletion strains, locus YNR030W, strain Alg12, active compounds read low.
Where [25] appears, read: S. cerevisiae deletion strains, locus YPL055C, strain LGE1, active compounds read low.
The mark [26] stands for this setting: S. cerevisiae deletion strains, locus YPL241C, strain CIN2, active compounds read low.
Where [27] appears, read: S. cerevisiae deletion strains, locus YPR135W, strain CTF4, active compounds read low.
The mark [28] stands for this setting: S. cerevisiae strains, strain wild type, active compounds read low.
[29] abbreviates: S. cerevisiae deletion strains, locus YHR079C, strain IRE1, active compounds read low.
[30] abbreviates: S. cerevisiae deletion strains, locus YJL095W, strain BCK1, active compounds read low.
The mark [31] stands for this setting: S. cerevisiae deletion strains, locus YJR066W, strain TOR1, active compounds read low.
Setting [32] is: S. cerevisiae deletion strains, locus YLR113W, strain HOG1, active compounds read low.
Where [33] appears, read: S. cerevisiae deletion strains, locus YNL183C, strain NPR1, active compounds read low.
Setting [34] is: S. cerevisiae deletion strains, locus YOR231W, strain MKK1, active compounds read low.
Setting [35] is: S. cerevisiae deletion strains, locus YPL256C, strain CLN2, active compounds read low.

Out of some 5,500 compounds screened, about 2,000 (36%) were called active. Roughly 18% stayed inconclusive and do not appear here. The list shows a part of the results. A number with no mark means an inactive call. Cut-off read from the data, not from the text of the source: active = normalized growth mostly below about 0.91 (no sharp cut-off); inconclusive = no clear call, values can overlap the other calls; inactive = mostly above about 0.92.

Consider `Nc1nc(Cl)nc2c1ncn2[C@@H]1O[C@H](CO)[C@H](O)C1O` (stereo partly drawn), for which the normalized growth is 1.01 under setting [1]; 1.02 (S. cerevisiae deletion strains, locus YAL040C, strain CLN3, active compounds read low); 0.991 (S. cerevisiae deletion strains, locus YER002W, strain NOP16, active compounds read low); 1.01 under setting [2]; 1.01 under setting [3]; 1 under setting [4]. Moreover, the normalized growth reads like this: under setting [5], 1.04; (S. cerevisiae deletion strains, locus YNL175C, strain NOP13, active compounds read low) 0.996; (S. cerevisiae deletion strains, locus YNL197C, strain WHI3, active compounds read low) 0.979; (S. cerevisiae deletion strains, locus YNL224C, strain SQS1, active compounds read low) 1; (S. cerevisiae deletion strains, locus YOR083W, strain WHI5 (second series), active compounds read low) 1.02.

For the molecule `FC(F)(F)Oc1ccc(-c2noc(CSc3ccc(Br)cc3)n2)cc1`, the normalized growth was 1.02 under setting [1]; 1.01 under setting [6]; 0.967 under setting [7]; 0.999 under setting [8]; 1 under setting [9]; 0.974 under setting [10]. The normalized growth by setting is: under setting [2], 1; under setting [11], 0.69 (active); under setting [12], 1.01; under setting [13], 0.992; under setting [14], 0.978; under setting [15], 0.989. The normalized growth runs as follows: under setting [16], 1.05; under setting [17], 0.997; under setting [18], 0.905; under setting [19], 1; under setting [20], 0.99; under setting [21], 1. The normalized growth is, setting by setting: under setting [3], 0.997; under setting [4], 0.75; under setting [5], 1; under setting [22], 0.969; under setting [23], 0.996; under setting [24], 0.958. For the same molecule, the normalized growth was 1.04 under setting [25], 0.966 under setting [26], 1.1 under setting [27] and 0.985 under setting [28].

Regarding `CC(=O)OCC1=C(C(=O)O)N2C(=O)[C@@H](N)C2SC1` (stereo partly drawn), the normalized growth under setting [11] was 1.06; the normalized growth under setting [29] was 1.07; the normalized growth under setting [30] is 1.07; the normalized growth under setting [31] was 0.976; the normalized growth under setting [32] was 1.05; the normalized growth under setting [33] is 0.983. Moreover, the normalized growth is, setting by setting: under setting [34], 1.07; under setting [35], 1.07.

For `C[C@H]1CC2C3CCC4=CC(=O)C=C[C@]4(C)[C@@]3(F)[C@@H](O)C[C@]2(C)[C@@]1(O)C(=O)COP(=O)(O)O` (stereo partly drawn), the normalized growth is, setting by setting: under setting [11], 1.07; under setting [29], 1.08; under setting [30], 1.03; under setting [31], 0.971; under setting [32], 1.03; under setting [33], 0.983. In addition, the normalized growth is, setting by setting: under setting [34], 1.08; under setting [35], 1.09.

In the case of `O=C(O)COCC(=O)N1CCc2c([nH]c3ccccc23)C1C(F)(F)F` (stereo not drawn), the normalized growth is, setting by setting: under setting [1], 1.01; under setting [6], 0.998; under setting [7], 1.02; under setting [8], 1.01; under setting [9], 0.949; under setting [10], 1.01. Moreover, the normalized growth runs as follows: under setting [2], 1.03; under setting [11], 1.06; under setting [12], 1.01; under setting [13], 1.02; under setting [14], 1.06; under setting [15], 1.03. For the same molecule, the normalized growth is 1.03 under setting [16]; 1.02 under setting [17]; 1.33 [resistant] (active) under setting [18]; 0.998 under setting [19]; 1.04 under setting [20]; 1 under setting [21]. Besides, the normalized growth was 0.954 under setting [3]; 1.24 under setting [4]; 1.01 under setting [5]; 1.05 under setting [22]; 1.02 under setting [23]; 1.06 under setting [24]. In addition, the normalized growth by setting is: under setting [25], 0.961; under setting [26], 1.07; under setting [27], 1.05; under setting [28], 1.02.
